The nature of experiment [1]: inhibitors of TNFa-induced NFkB p65 translocation, primary screen, imaging, HUVEC, MLSMR starter and 10KST1 sets (AID 438;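 active means inhibition above 20% together with a positive visual image hit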;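 further: compound added about 3h40 before a 20 min TNFalpha stimulation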;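 on inhibition: signal is the nuclear over cytoplasmic p65 intensity ratio per well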). The following applies: HUVEC TNFa-induced p65 nuclear translocation; cell count: measured here: nuclei count (cytotoxicity indicator), at 2.08 µM; inhibition: at 2 µM, stronger effect = higher value, 0% TNFa-plus-vehicle, 100% no-TNFa wells.
Experiment [2] in a line: inhibitors of mutant huntingtin aggregation, primary screen, imaging, exon1htt(103Q)mCFP cells, high-content imaging (AID 483).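 Further: compound exposure lasted 3 days before fixation.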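 On nuclei count: percent of the per-plate median nuclei count of sample wells.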 The conditions noted are these: exon1htt(103Q)mCFP cell line, aggregate imaging, at 2 µM; inhibition of aggregation: stronger effect = higher value; nuclei count: measured here: cell count, toxicity.
The nature of experiment [3]: inhibitors of E-selectin induction by TNFa, primary screen, imaging, HUVEC, immunofluorescence, MLSMR starter and 10KST1 sets (AID 487;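 active means visually confirmed hit in the image check and inhibition above 20%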;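 on inhibition: signal is fraction of cell area covered by stained E-selectin grains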;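 on nuclei count: 100% = median nuclei count of all wells on the same plate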). The following applies: HUVEC TNFalpha-induced E-selectin immunofluorescence imaging, at 2 µM; inhibition: stronger effect = higher value; nuclei count: measured here: cell number, toxicity.
In experiment [4] the target is Voltage-gated potassium channel subunit beta-2 (Rattus norvegicus) (UniProt P62483). Nature of the experiment: KvBeta enzyme negative modulators, primary screen, biochemical, NADPH fluorescence (AID 622;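 active means fluorescence slope higher than the sample average by over 3 SD, cut at about -0.22 in these data, passing the limit was not always enough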;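 further: slope of raw intensity against log time taken from 70 to 1610 s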). The following applies: recombinant KvBeta, 4-cyanobenzaldehyde reduction, at 10 µM, stronger effect = higher value.
For experiment [5] the target is unchanged. Nature of the experiment: KvBeta positive modulators, primary screen, biochemical, NADPH fluorescence (AID 623;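 active means NADPH fluorescence slope more negative than the mean of all samples by about 3 SD, 99.7% confidence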;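 further: fluorescence intensity change per second fitted from 20 to 320 s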). The conditions noted are these: Recombinant KvBeta, NADPH fluorescence decrease slope, 10 min; at 10 µM; stronger effect = lower value.
In experiment [6] the target is Alpha-2C adrenergic receptor (Homo sapiens) (UniProt P18825). Description: modulators of alpha2C/GIRK thallium flux, primary screen, cell-based, HEK293 alpha2C/GIRK1/2 (AID 624;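 active means fluorescence slope after compound addition differing from the mean of all screened samples at 99.7% confidence, in either direction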;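 further: slope of fluorescence ratio to pre-addition baseline per second over 15 to 24 s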). The conditions noted are these: thallium flux BTC fluorescence, at 10 µM, actives lie on both sides.
Experiment [7] is described as follows: inhibitors of Sendai virus-induced IRF3 signaling, primary screen, TLR/RLR signaling modifier project, cell-based, Sendai virus stimulus, luciferase, 10K MLSCN set (AID 602276;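 active means inhibition at or above 50% at 10 µM; inactive means inhibition below 50%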;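 further: firefly luciferase from ISG56 promoter only with Renilla not read in this screen; 0% = Sendai virus plus DMSO and 100% = medium plus DMSO without virus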). The following applies: HEK293 RL24 IRF3 luciferase reporter, at 10 µM, stronger effect = higher value. (In general: Reporter assays use an easily measured gene product as a stand-in for the process of interest.)

A short description of experiment [8]: inhibitors of poly I:C-induced TLR3 signaling, primary screen, cell-based, poly I:C stimulus, luciferase, 10K MLSCN set (AID 602277;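 active means inhibition of the reporter signal at or above 50%; inactive means inhibition below 50%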). The conditions noted are these: HEK293-TLR3 RL24 IRF3 luciferase reporter, at 10 µM, stronger effect = higher value.

Calls of active or inactive are those of the source.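 How the source made its calls, unless noted: active means visual image review flags a hit and inhibition of aggregation exceeds 20%; inconclusive means visual hit but inhibition at or below 20%; inactive means no hit on visual image review.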

Sequence of Alpha-2C adrenergic receptor (Homo sapiens) (P18825 whole entry, looked up): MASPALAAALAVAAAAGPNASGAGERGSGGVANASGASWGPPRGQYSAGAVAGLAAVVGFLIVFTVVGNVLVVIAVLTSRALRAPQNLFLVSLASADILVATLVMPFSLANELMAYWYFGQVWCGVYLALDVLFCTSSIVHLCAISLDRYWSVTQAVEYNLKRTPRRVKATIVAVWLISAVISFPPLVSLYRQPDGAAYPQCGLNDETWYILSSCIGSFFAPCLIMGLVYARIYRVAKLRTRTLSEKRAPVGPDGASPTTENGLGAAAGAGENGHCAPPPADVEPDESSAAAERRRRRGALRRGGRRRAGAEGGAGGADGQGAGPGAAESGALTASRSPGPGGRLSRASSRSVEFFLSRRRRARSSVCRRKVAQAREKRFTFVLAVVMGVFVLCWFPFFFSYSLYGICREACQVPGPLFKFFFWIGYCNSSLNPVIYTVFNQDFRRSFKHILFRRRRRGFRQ
Sequence of Voltage-gated potassium channel subunit beta-2 (Rattus norvegicus) (P62483 whole entry, looked up): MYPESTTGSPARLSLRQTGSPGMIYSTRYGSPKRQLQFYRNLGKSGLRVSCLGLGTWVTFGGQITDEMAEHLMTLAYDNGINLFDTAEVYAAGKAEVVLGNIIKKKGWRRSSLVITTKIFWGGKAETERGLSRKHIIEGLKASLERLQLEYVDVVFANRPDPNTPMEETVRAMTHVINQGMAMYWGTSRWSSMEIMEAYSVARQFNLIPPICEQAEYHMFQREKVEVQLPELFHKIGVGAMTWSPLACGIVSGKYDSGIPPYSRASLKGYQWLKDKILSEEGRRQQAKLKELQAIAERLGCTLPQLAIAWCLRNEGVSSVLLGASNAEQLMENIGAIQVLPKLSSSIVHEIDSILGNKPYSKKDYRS

Usually inhibition stands for the change of the read-out against control, counted positive when it falls. Consider `CC(=O)Nn1c(C)nnc1-n1nc(C)cc1C`, for which the cell count in experiment [1] worked out at 594. For the same compound, the inhibition is -9.2% (inactive) in experiment [1], -52.4% (inactive) in experiment [3], 5.42% (inactive) in experiment [7] and 18.4% (inactive) in experiment [8]. For the same compound, the inhibition of aggregation in experiment [2] was 11.6% (inactive). Besides, the nuclei count in experiment [2] came to 94.1%; in experiment [3], 117%. In addition, the fluorescence slope in experiment [4] was -0.474 (inactive). Also, the NADPH fluorescence slope in experiment [5] is -9.2e-05 (inactive). Also, the slope in experiment [6] was 0.00573 (inactive).

On to `O=C(CSc1nnc(-c2ccccc2)o1)N1CCN(c2ccccc2)CC1`, for which, in experiment [1], the cell count came to 220. The inhibition was 12.5% (inactive) in experiment [1], -98.1% (inactive) in experiment [3], 5.38% (inactive) in experiment [7] and 2.42% (inactive) in experiment [8]. Moreover, the inhibition of aggregation in experiment [2] was -9.2% (inactive). The nuclei count was determined as 88.7% in experiment [2] and 105% in experiment [3]. Also, the fluorescence slope in experiment [4] was -0.406 (inactive). In addition, the NADPH fluorescence slope in experiment [5] was -3.6e-05 (inactive). Further, the slope in experiment [6] was 0.0062 (inactive).

Turning to `Cc1ccc(-n2c(=O)c(C#N)cc3c(=O)n4ccccc4nc32)cc1`, the cell count in experiment [1] worked out at 338. Besides, the inhibition in experiment [1] is 3.6% (inactive); in experiment [3], -31% (inactive); in experiment [7], 5.28% (inactive); in experiment [8], 26.9% (inactive). The inhibition of aggregation in experiment [2] was -21.9% (inactive). The nuclei count came out at 99.9% in experiment [2] and 102% in experiment [3]. In addition, the fluorescence slope in experiment [4] is -0.232 (inactive). For the same compound, the NADPH fluorescence slope in experiment [5] was 9.6e-06 (inactive). For the same compound, the slope in experiment [6] was 0.00607 (inactive).

As to `O=C1CCCc2nc(N3CCCCC3)sc21`, in experiment [1], the cell count is 629. Moreover, the inhibition in experiment [1] was -15.2% (inactive); in experiment [3], -13.1% (inactive); in experiment [7], -57.2% (inactive); in experiment [8] it was -85.2% (inactive). In addition, the inhibition of aggregation in experiment [2] is -20.4% (inactive). Further, the nuclei count in experiment [2] worked out at 108%; in experiment [3], 86.9%. Also, the fluorescence slope in experiment [4] was -0.424 (inactive). Also, the NADPH fluorescence slope in experiment [5] was -4.5e-05 (inactive). Also, in experiment [6], the slope is 0.00423 (inactive).

For `Cc1cc(C)n(-c2nc3c(c(=O)n(Cc4ccc(Cl)c(Cl)c4)c(=O)n3C)n2C)n1`, in experiment [1], the cell count came out at 404. Also, the inhibition is -1.4% (inactive) in experiment [1], -8.9% (inactive) in experiment [3], 4.56% (inactive) in experiment [7] and 21.6% (inactive) in experiment [8]. Besides, the inhibition of aggregation in experiment [2] is 1.2% (inactive). The nuclei count was determined as 105% in experiment [2] and 115% in experiment [3]. In experiment [4], the fluorescence slope was -0.6 (inactive). In experiment [5], the NADPH fluorescence slope was -1.8e-05 (inactive). For the same compound, the slope in experiment [6] is 0.00595 (inactive).

As for `CCOC(=O)CSc1nnc(CCc2nc3ccccc3[nH]2)n1C`, the cell count in experiment [1] was 349. Further, the inhibition in experiment [1] is -1% (inactive); in experiment [3], 12.7% (inactive); in experiment [7] it was -7.44% (inactive); in experiment [8], 100% (active). Besides, the inhibition of aggregation in experiment [2] is 23.8% (inactive). Further, the nuclei count in experiment [2] was 73%; in experiment [3], 93.2%. In addition, the fluorescence slope in experiment [4] was -0.441 (inactive). Moreover, in experiment [5], the NADPH fluorescence slope is -2.8e-05 (inactive). Further, the slope in experiment [6] was 0.00684 (inactive).

Consider `CNC(=O)CSc1nnc(-c2ccc(S(=O)(=O)N3CCCC3)cc2)n1-c1cccc(C)c1C`, for which, in experiment [1], the cell count was found to be 643. Also, the inhibition in experiment [1] is -2.4% (inactive); in experiment [3], -87.7% (inactive); in experiment [7] it was 12.2% (inactive); in experiment [8] it was 33.2% (inactive). In addition, in experiment [2], the inhibition of aggregation was -15.2% (inactive). For the same compound, the figures for the nuclei count in experiment [2] and in experiment [3] were 108% and 106%, respectively. Further, the fluorescence slope in experiment [4] is -0.458 (inactive). Further, the NADPH fluorescence slope in experiment [5] was -4.2e-05 (inactive). The slope in experiment [6] is 0.00667 (inactive).

Consider `CC1(C)Oc2ccc3ccc(=O)oc3c2C(N2CCCCC2)C1O` (stereo not drawn), for which the cell count in experiment [1] amounted to 329. For the same compound, the inhibition in experiment [1] was -4.5% (inactive); in experiment [3], -30.2% (inactive); in experiment [7] it was 18.2% (inactive); in experiment [8], 33.6% (inactive). Further, in experiment [2], the inhibition of aggregation is 15% (inactive). For the same compound, the nuclei count in experiment [2] worked out at 94.7%; in experiment [3], 104%. The fluorescence slope in experiment [4] was -0.34 (inactive). Further, the NADPH fluorescence slope in experiment [5] was 1.2e-05 (inactive). For the same compound, in experiment [6], the slope is 0.00144 (inactive).

In the case of `CCn1c(SCC(=O)c2ccc(F)cc2)nnc1-c1ccoc1C`, in experiment [1], the cell count worked out at 423. Further, the inhibition was -19.4% (inactive) in experiment [1], -50.4% (inactive) in experiment [3], 6.99% (inactive) in experiment [7] and 11.7% (inactive) in experiment [8]. For the same compound, the inhibition of aggregation in experiment [2] is -1.3% (inactive). Moreover, the nuclei count in experiment [2] is 78%; in experiment [3] it was 103%. For the same compound, the fluorescence slope in experiment [4] is -0.607 (inactive). Also, in experiment [5], the NADPH fluorescence slope is 1.4e-05 (inactive). Moreover, the slope in experiment [6] was 0.00696 (inactive).

Regarding `COC(=O)CCC(=O)Nc1cccc(Br)c1`, the cell count in experiment [1] was 495. In addition, the inhibition is -5.7% (inactive) in experiment [1], 56.2% (active) in experiment [3], 9.55% (inactive) in experiment [7] and 17.4% (inactive) in experiment [8]. For the same compound, the inhibition of aggregation in experiment [2] is -24.7% (inactive). Also, the nuclei count in experiment [2] came out at 111%; in experiment [3] it was 91.4%. For the same compound, the fluorescence slope in experiment [4] was -0.478 (inactive). Besides, the NADPH fluorescence slope in experiment [5] is -0.000246 (inactive). The slope in experiment [6] is 0.00597 (inactive).

On to `CCOC(=O)CNC(=O)Nc1nnc(-c2ccc(OCC)cc2)o1`, for which the cell count in experiment [1] worked out at 486. The inhibition in experiment [1] was -30.9% (inactive); in experiment [3], -12.6% (inactive); in experiment [7], -14.6% (inactive); in experiment [8] it was -13.9% (inactive). In addition, in experiment [2], the inhibition of aggregation is 3.3% (inactive). Also, the nuclei count in experiment [2] came out at 91.3%; in experiment [3], 103%. Moreover, in experiment [4], the fluorescence slope was -0.591 (inactive). Also, the NADPH fluorescence slope in experiment [5] is 2.1e-05 (inactive). Besides, the slope in experiment [6] is 0.00589 (inactive).

With `Cc1ccc2cc3cc(C(=O)N4CC(C)CC(C)C4)oc3nc2c1` (stereo not drawn), the cell count in experiment [1] stood at 654. The inhibition in experiment [1] is -3.9% (inactive); in experiment [3], -77% (inactive); in experiment [7], 2.56% (inactive); in experiment [8] it was -64.4% (inactive). For the same compound, in experiment [2], the inhibition of aggregation was 14.3% (inactive). In addition, the nuclei count in experiment [2] came out at 86.4%; in experiment [3] it was 110%. Besides, the fluorescence slope in experiment [4] was -0.597 (inactive). For the same compound, the NADPH fluorescence slope in experiment [5] was 7.7e-06 (inactive). Further, the slope in experiment [6] is 0.00635 (inactive).

In the case of `O=c1c2ccccc2nc(SCc2cccc(F)c2)n1Cc1ccco1`, the cell count in experiment [1] was 361. Also, the inhibition in experiment [1] was -3.4% (inactive); in experiment [3], -37.1% (inactive); in experiment [7] it was 9.34% (inactive); in experiment [8], 4.77% (inactive). Also, the inhibition of aggregation in experiment [2] was 4.4% (inactive). Also, the results for the nuclei count in experiment [2] and in experiment [3] were 87.4% and 91.3%, respectively. In addition, in experiment [4], the fluorescence slope is -0.37 (inactive). In addition, the NADPH fluorescence slope in experiment [5] is 2.5e-05 (inactive). Besides, in experiment [6], the slope is 0.0116 (inactive).

The values above are taken from PubChem BioAssay.
